Among all 220,000 compounds or so, about 1,600 (0.73%) were called active.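 How the source made its calls: active means inhibition above about 70% (limit read from the data); inactive means the rest.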 Only a selection was taken, and actives are over-represented in it overall.
What follows are compounds tested against 14-3-3 protein zeta/delta (Bos taurus) (UniProt P63103) (assay: inhibitors of 14-3-3 zeta/Bad binding, primary screen, biochemical, TR-FRET, bovine 14-3-3 zeta (AID 781;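 further: 0% = full 14-3-3 plus peptide FRET controls and 100% = background without 14-3-3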)). Conditions: TR-FRET 14-3-3zeta/Dy647-pBad peptide displacement, 1 h; at 21.7 µM; hits give high values.
Sequence of 14-3-3 protein zeta/delta (Bos taurus) (P63103 whole entry, looked up): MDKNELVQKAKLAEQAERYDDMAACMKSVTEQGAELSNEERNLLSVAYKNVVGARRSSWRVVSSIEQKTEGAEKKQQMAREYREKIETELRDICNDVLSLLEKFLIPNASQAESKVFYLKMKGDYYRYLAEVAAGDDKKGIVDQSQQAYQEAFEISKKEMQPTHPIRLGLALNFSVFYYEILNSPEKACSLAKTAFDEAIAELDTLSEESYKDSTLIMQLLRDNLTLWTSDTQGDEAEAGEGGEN

SMILES	inhibition
Cc1ccc(CN2CCCC(C(=O)c3ccc4c(c3)OCO4)C2)cc1C (stereo not given)	-6.26% (inactive)
CC(C)CN1CCN(Cc2ccccc2C(F)(F)F)CC1CCO (stereo not given)	-9.76% (inactive)
Cc1cc(N2C(=O)C3CCCN3C2c2ccc(Cl)c(Cl)c2)no1 (stereo not given)	5.89% (inactive)
CN1CCN(Cc2ccc(OC(F)(F)F)cc2)CC1	78.5% (active)
Fc1cccc(F)c1CN1CCN(Cc2c(F)cccc2F)CC1	-4.69% (inactive)
CC(C)c1ccc(OCC(=O)N2CCN(C)CC2)c(Br)c1	3.12% (inactive)
Fc1ccc(N2CCN(Cc3ccc4c(c3)OCO4)CC2)cc1	70.2% (active)
Cc1ccc(-n2c(O)c(C=NCC3CCCO3)c(=O)[nH]c2=O)c(C)c1 (stereo not given)	5.29% (inactive)
COc1ccccc1CN1CCN(C(=O)Cc2ccccc2)CC1	75.5% (active)
CC(C)Oc1cccc(C(=O)C2CCCN(C3CCOCC3)C2)c1 (stereo not given)	-13% (inactive)
Cc1ccsc1C(=O)C1CCCN(Cc2ccc(O)cc2)C1 (stereo not given)	-11.4% (inactive)
O=C1NC(=O)N(CCc2ccc(F)cc2)C(=O)/C1=C/C=C/c1ccccc1	4.29% (inactive)
O=c1[nH]c(=O)n(CCc2ccc(F)cc2)c(O)c1/C=N/N1CCCCC1	-6.68% (inactive)
O=c1[nH]c(=O)n(-c2ccccc2)c(O)c1C=NC12CN3CN(CN(C3)C1)C2	-5.55% (inactive)
CCCCC(=O)N/N=C/c1c(O)n(CCC2=CCCCC2)c(=O)[nH]c1=O	-15.6% (inactive)
O=C(Cc1ccccc1[N+](=O)[O-])N1CCN(Cc2ccc3c(c2)OCO3)CC1	-4.2% (inactive)
Fc1ccc(C2N3CCCN23)cc1 (stereo not given)	-6.34% (inactive)
COc1ccc(CN2CCN(c3ccccc3F)CC2)c(OC)c1	52.2% (inactive)
COC(=O)N1C(c2ccccc2)C1c1ccccc1 (stereo not given)	-6.04% (inactive)
CCC1(C)CC(CCNCc2ccc(N(C)C)cc2)(c2ccc(F)cc2)CCO1 (stereo not given)	-2.86% (inactive)
O=C(COc1ccc2ccccc2c1)N1CCN(Cc2ccncc2)CC1	87.2% (active)
CN1CCN(Cc2ccccc2C(F)(F)F)CC1	70.1% (active)
c1cc2c(cc1[C@H]1OC[C@H]3[C@@H]1CO[C@@H]3c1ccc3c(c1)OCO3)OCO2	-2.89% (inactive)
CN1CCN(C(=O)COc2ccc(C(C)(C)C)cc2Br)CC1	-3.25% (inactive)
O=C(Cc1ccccc1)N1CCN(C2CCCCCC2)CC1	27.6% (inactive)

Source: PubChem BioAssay AID781 (Emory University Molecular Libraries Screening Center, 2007)
